# Legend:
# Assay in all cases: PBM binding z-score (relative to random genomic background probes); higher = stronger binding; sequences stand for … in GC…GCGATTGACAGCGTAGAATGAAGG
# [1] = tested on: RARb homodimer (NR concentration 270 nM)
# Method in brief: (§1)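 Ligand-free nuclear receptor dimers were applied to custom Agilent 4×180K protein-binding microarrays whose double-stranded probes carried direct-repeat seeds, single-nucleotide variants, half-site ablations and random human genomic background sequences in 34-nt variable regions. Incubation lasted 1 h. Binding z-scores were computed against the random background probes from regression-normalized fluorescence.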
# [2] = tested on: RARg:RXRa (NR concentration 270 nM, RXRa partner concentration 90 nM)
# Method in brief: as §1
# [3] = tested on: RARg homodimer (NR concentration 270 nM)
# Method in brief: as §1
# [4] = tested on: RXRa DBDmut IVT, anti-RXR (DBD mutation: RXRa K156A/R161A, NR concentration 90 nM)
# Method in brief: as §1
# [5] = tested on: RXRa homodimer (NR concentration 180 nM)
# Method in brief: as §1
# [6] = tested on: THRa:RXRa (NR concentration 90 nM, RXRa partner concentration 90 nM)
# Method in brief: as §1
# [7] = tested on: THRa homodimer (NR concentration 90 nM)
# Method in brief: as §1
# [8] = tested on: VDR:RXRa (NR concentration 270 nM, RXRa partner concentration 90 nM)
# Method in brief: as §1
# [9] = tested on: VDR homodimer (NR concentration 270 nM)
# Method in brief: as §1
Sequence,PBM binding z-score [1],PBM binding z-score [2],PBM binding z-score [3],PBM binding z-score [4],PBM binding z-score [5],PBM binding z-score [6],PBM binding z-score [7],PBM binding z-score [8],PBM binding z-score [9]
ACTAGTTGGTCAGCTGAGGTCGCACACAATTCGG,2.35,1.52,1.76,0.828,1.46,4.25,2.58,2.2,1.32
TCTGCTAGGTCTACGATGGTCAGCTAATCTGCTA,-0.552,-0.506,-0.409,0.00299,-0.775,-1.43,-1.26,-0.625,-1.28
TGTCAAAGTTCAAAGGTAACCTAAGTATCCACAC,3.92,6.15,5.71,4.52,7.11,3.64,0.627,5.12,3.92
TCTATTTGTTGATTAGGGCAACCGAAACAGCGGA,0.77,0.864,0.859,1.28,0.492,0.89,0.561,0.823,0.505
TCGAGTATGTTAGTCGGGGCATTCAGCCAACATA,-0.183,-0.172,-0.574,0.723,-0.06,0.102,-0.431,0.158,0.226
CCAGACAGGTGAGAAGGTAACTCTGCCTCGATTA,0.53,0.418,0.366,0.11,0.281,0.348,0.0664,-0.12,-0.0879
CGTCCAAGGTCAGAGAGGTCAGTGATTGCCGAGT,5.16,6.26,7.26,3.31,5.33,4.13,3.03,7.23,5.48
AGAACGAGGGCACGCTGAGTAGATAGCAGAGTAG,0.843,1.94,2.23,1.58,1.45,1.58,-0.259,0.928,0.46
TCGAGTATGTTACCAATGGGGCATTCAGCTTTCT,-0.135,-0.111,-0.492,0.904,-0.0794,-0.318,-0.731,-0.0704,-0.375
GCTGCTTGGTCAGGTTGGTCAGCTAACGGGTACG,0.727,-0.088,0.0673,0.0173,-0.438,-0.199,0.0955,-0.35,0.00601
TCTTGTAGATCAAAGGTTACGAAAGCCGAAGCCT,1.9,2.29,1.06,0.663,3.64,1.66,-0.301,1.6,-0.125
CCTACTGGGCCATCAGGTCCTTGATATCAACGTT,0.0749,-0.0484,0.0919,-0.586,-0.412,0.183,0.322,-0.0448,0.000123
ATCTCTAGGTAAAGTTTAGTGAAAGATCGATAGA,0.401,0.251,0.558,0.303,0.0525,0.362,0.126,0.28,0.236
ATGGAAAGGTCGAAGGTGAGTATACCCACCCGAA,2.68,4.21,3.87,0.318,4.97,2.3,0.00488,2.81,0.714
ACAGACAGGTGAGTGAAGGTACCTCAGCTGGACG,-0.44,-0.0299,0.22,-0.86,-0.0741,0.291,-0.575,-0.805,-0.908
GGAACGAGGGCAACTTGATAGCAGAGTTTGATGG,1.42,1.7,2.17,2.2,1.13,1.26,0.0506,0.718,1.35
CGAACTAGGTCATTGACAGTACAGTGAATAGTAA,2.62,3.89,4.03,2.62,2.48,2.48,0.979,2.57,0.986
CAAACTAGTTCACAGAGGTCAAAGTCCGTGCGTA,4.92,6.03,5.68,3.93,6.83,4.01,1.93,7.47,7.92
CCTAGCATGCCAGGGTCACTCAAGCATTTCGCTT,2.54,2.81,2.01,0.413,3.35,2.95,1.01,2.59,0.827
CCGACTGGGGCATAAGGTTACCAGAAGCCAGCCC,1.99,1.86,1.08,-0.501,1.26,2.28,1.23,0.214,-0.301
CCTCGGAGGACAGAAGGTCATAGCTGTCCGCTTT,3.97,4.4,3.92,0.657,3.43,2.95,0.318,2.69,1.45
CAAACTAGGCCAAGAGGTCAAAGTCCGCTTCCCG,4.79,5.84,5.21,2.07,6.52,3.75,1.81,4.94,3.94
TAACCTAGGTCAGATCGGGCCAGTATACGCTATA,2.52,3.36,3.68,0.17,1.94,4.19,0.384,1.52,0.367
AGTCAAAGTTCACTAGGTAACGGAAGATTCAGCT,3.81,5.03,5.67,4.26,3.89,2.04,0.215,3.97,3.71
CGTCATAGTTCAACTAAGGTAACGTAAAGCACGC,2.62,3.44,3.83,2.38,2.7,5.14,1.9,2.59,1.51
ATCGAAAGGTCGAAGGTGAGTATTCCCACCCGAA,2.4,4.36,3.76,1.17,5.41,2.13,0.00651,2.58,0.282
